GPR151 activ: human GPR151 activation; Q8TDV0; PathHunter beta-arrestin GPR151 cells, luminescence; activation, % at 11.2 µM; hit rate 1% among 650,000; AID 1508602; in the data active = activation above about 4.9%;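 also: 0% = median of compound wells and 100% = cells with positive control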
TEAD-YAP inh: TEAD-YAP interaction inhibition; HEK-TIYL cells, TEAD-Gal4/YAP UAS-luciferase luminescence; inhibition, % at 9.12 µM; hit rate 1.4% among 640,000; AID 1259422; in the data active = inhibition above about 32%;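 also: 0% = median of test compound wells and 100% = reference inhibitor wells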
MITF primary: blocks human microphthalmia-associated transcription factor; inhibition, % at 2.6 µM; AID 1259374; hit rate 0.91% among 650,000; O75030; AlphaScreen MITF homodimerization, bead proximity signal; in the data active = inhibition above about 50%;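 also: 0% = vehicle wells with protein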
Target sequence (O75030 whole entry, looked up): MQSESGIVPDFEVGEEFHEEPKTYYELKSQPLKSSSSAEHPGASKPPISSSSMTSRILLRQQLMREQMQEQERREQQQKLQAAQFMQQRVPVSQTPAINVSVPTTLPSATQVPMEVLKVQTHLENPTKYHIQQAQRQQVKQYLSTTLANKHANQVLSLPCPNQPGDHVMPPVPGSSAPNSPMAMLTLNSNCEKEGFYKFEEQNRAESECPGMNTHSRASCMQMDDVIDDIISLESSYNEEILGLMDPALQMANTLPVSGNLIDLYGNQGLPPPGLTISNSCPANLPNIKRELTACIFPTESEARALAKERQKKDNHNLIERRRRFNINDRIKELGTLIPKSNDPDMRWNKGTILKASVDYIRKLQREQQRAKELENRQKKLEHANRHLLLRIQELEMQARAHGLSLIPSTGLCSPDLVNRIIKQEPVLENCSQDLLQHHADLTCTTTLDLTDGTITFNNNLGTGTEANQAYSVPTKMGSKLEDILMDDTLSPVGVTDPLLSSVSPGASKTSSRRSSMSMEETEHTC
FBW7 act: activators of human E3 ligase FBW7. Q969H0. AlphaScreen FBW7–phospho-cyclin E peptide binding, activator screen. normalized activity (activation), % at 26.1 µM. hit rate 0.13% among 650,000. AID 1259310; in the data active = normalized activity above about 1.9%;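 also: purified mutant Fbw7 with reduced substrate affinity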
Starred values were filed as active, the others as inactive. Most compounds without a hit are left out; they make up all but 3.5% or so of the library.

SMILES	GPR151 activ	TEAD-YAP inh	MITF primary	FBW7 act
COc1ccc(S(=O)(=O)N(Cc2ccccc2)c2ccccc2C(=O)NC2CC2)cc1	0	47*	4	2
O=C(Nc1ccc(Oc2cccnc2)cc1)C1CCN(Cc2cc(Cl)ccc2O)CC1	-1	44*	17	0
NC(=O)c1sc2nc3c(c(-c4ccco4)c2c1N)CCC3	2	44*	-5	0
COc1ccc(C2=NN(C(=O)c3cc(OC)c(OC)c(OC)c3)C(c3ccc(C)cc3)C2)cc1OC (stereo not given)	-1	46*	3	0
CC(=O)NC(c1ccc([N+](=O)[O-])cc1)c1ccc2cccnc2c1O (stereo not given)	2	84*	-21	0
CC(C)(C)c1ccc(OCC(=O)Nc2nccs2)c(Br)c1	-1	91*	-3	0
CCc1ccc(Nc2c(-c3ccccc3)c(=O)c2=O)cc1	-1	56*	0	0
CC1(C)CC(=O)c2cnc3c(-c4ccc(Cl)cc4)cnn3c2C1	0	57*	0	0
CCOC(=O)c1c(C)[nH]c(C(=O)C(C)Nc2ccc(OC)c(OC)c2)c1C (stereo not given)	-2	43*	42	0
O=C(COc1ccc(Br)cc1)Nc1nccs1	-2	35*	-7	0
CCc1ccc(C2(C)SC(NC(C)=O)=NN2C(C)=O)cc1 (stereo not given)	0	-6	8	0
CCOC(=O)c1ccc(NC(=O)CSc2nc(C)nc3sc4c(c23)CCC4)cc1	3	3	9	0
Cc1cc(S(=O)(=O)N(C)C2CCCCC2)ccc1-n1cnnn1	-1	52*	4	0
CCn1c(C(=O)O)c(CC(=O)Nc2ccc(F)cc2)c2ccccc21	0	1	-2	0
CC1CN(C(=O)c2c(NC(=O)c3ccccc3Cl)sc3c2CCC(C(C)(C)C)C3)CC(C)O1 (stereo not given)	1	73*	1	0
c1ccc2[nH]c(CNc3nc(Nc4ccncc4)nc4c3ncn4C3CCCCC3)nc2c1	0	64*	15	0
CN(C)c1ccc(/C=N\NC(=O)c2cc(N)ccc2O)cc1	0	9	64*	0
COc1ccc(C(=O)OCC2CC(c3ccccc3)=NO2)cc1OC (stereo not given)	0	-7	-1	0
O=C(Nc1ccc(S(=O)(=O)N2CCCCC2c2cccnc2)cc1)c1ccc([N+](=O)[O-])cc1 (stereo not given)	0	36*	10	0
Cc1cc(C)c2c(n1)nn1c(C)c(CCC(=O)Nc3ccc(F)cc3)c(C)nc21	0	5	9	0
COc1cccc(-c2nc(C(N)=O)c3[nH]c(=O)n(-c4cccc(C)c4)c3n2)c1	-1	7	-4	0
CCN(CC)S(=O)(=O)c1cc(C(=O)Oc2cccc(NC(=O)c3ccc(Br)cc3)c2)ccc1C	0	20	-7	0
COc1cc(/C=C2/C=C(c3ccc4ccccc4c3)OC2=O)ccc1O	-1	-6	11	0
O=C(O)c1ccc2c(=O)nc3n(c2c1)Cc1ccccc1-3	-1	-8	-5	0
CSC1=C(C#N)C(c2ccccc2Cl)C(C(=O)Nc2ccccc2C)=C(C)N1 (stereo not given)	0	-4	15	2.0*
SMILES	GPR151 activ	TEAD-YAP inh	MITF primary	FBW7 act
N#Cc1c2c(c(Cl)n3c1nc1ccccc13)CCC2	0	2	11	1.9*
COc1ccc(CN2CCN(C3CCN(Cc4ccccc4)CC3)CC2)c(OC)c1OC	5	11	36	0
Cc1cc2c(o1)c1cnn(CC(=O)NCC3CC3)c(=O)c1n2C(C)C	-1	-4	7	0
OC1CCN(c2ccc(Nc3nccc(-c4cncc(N5CCOCC5)c4)n3)cc2)CC1	0	62*	11	0
COc1cc(C)c(/C=C2/C(=O)NC(=O)N(Cc3ccco3)C2=O)cc1C	2	-7	52*	0
CCOc1cc(OC2OCCOC2Oc2ccc(C=O)c(OCC)c2)ccc1C=O (stereo not given)	0	1	17	1
CCN(C(=O)Cn1ncc2c1-c1cc(C)ccc1OC2)c1ccccc1F	0	-15	-1	0
CC1CC2(C)Oc3ccccc3CC2C(C)C1CNCCCN(C)C (stereo not given)	0	38*	23	0
Cc1cc(C)c(C#N)c(SCc2nc3cc([N+](=O)[O-])c([N+](=O)[O-])cc3[nH]2)n1	0	86*	5	0
CCN(c1ccc(C)c(C)c1)S(=O)(=O)c1ccc2c(c1)oc(=O)n2C	-1	16	6	0
COc1ccc(CN2CCCC(C(=O)NN)C2)cc1 (stereo not given)	-1	0	36	0
Cc1ccc(C)c(S(=O)(=O)Oc2ccccc2C(=O)OCC(=O)Nc2cc(C)on2)c1	0	39*	2	0
COc1ccc(-c2c(Nc3cccc(SC)c3)c(=O)c2=O)cc1	1	61*	15	1
Cc1cccc2cc(CN(Cc3ccco3)C(=O)C(F)(F)F)c(=O)[nH]c12	-1	61*	-16	0
CN1CCN(C(=O)c2ccc(-c3nc(C(=O)NCc4cccnc4)cs3)cc2)CC1	-1	-9	5	0
Cc1ccc(S(=O)(=O)Nc2ccccc2C(=O)Nc2nc3c(Cl)cccc3s2)cc1	0	33*	-9	0
COc1ccc(S(=O)(=O)N/N=C(/C)c2ccc(Br)cc2)cc1	-1	-5	11	0
CCc1ccc(CN2CCC3(CCC(CNC(=O)C(C)C)O3)CC2)cc1 (stereo not given)	0	-6	-4	0
CN1CCN(c2ccc(-c3cncc(-c4cnn(Cc5ccccc5)c4)n3)cn2)CC1	3	-33	-16	0
COc1ccc(C(=O)Nc2cc([N+](=O)[O-])ccc2OC)cc1	2	1	-11	0
Cc1cc(C)c(NC(=O)Cn2cnc3ccccc32)c(C)c1	3	42*	2	0
Oc1ccc(C2NN=C(Cc3ccccc3)S2)c(O)c1 (stereo not given)	0	8	102*	0
COc1ccc(CNc2ccc(S(N)(=O)=O)cc2)cc1OC	-2	-6	-4	0
COC(=O)c1ccc(C)c(NS(=O)(=O)c2ccc(Br)cc2)c1	-1	45*	-12	0
COc1ccc(-c2nc(Nc3ccc(N4CCOCC4)cc3)c3ncn(-c4ccsc4)c3n2)cn1	-1	45*	-2	0
SMILES	GPR151 activ	TEAD-YAP inh	MITF primary	FBW7 act
CC1(C)CC(=O)C=C(Nc2c[nH]c(=O)[nH]c2=O)C1	1	1	10	0
COc1cc2c(C(=O)O)c(C)n(-c3ccccc3)c2c2ccccc12	2	14	-2	0
CCc1ccc(C(=O)COC(=O)CCC(=O)Nc2ccc([N+](=O)[O-])cc2)cc1	-1	3	13	0
COC(=O)c1ccc(COC(=O)c2ccc(OCc3c(C)noc3C)c(OC)c2)cc1	0	-26	1	0
COc1ccc(-c2nc3ncnc(Nc4cc(OC)c(OC)c(OC)c4)c3[nH]2)cc1	-3	50*	4	0
COc1ccc(/C=C/C(=O)c2cccnc2)cc1OC	1	0	43	0
Cc1ccccc1CSc1ncccc1C(=O)N1CCN(c2cccc(Cl)c2)CC1	0	5	-2	0
O=C(Nc1ccc(Br)cc1F)c1ccc(Cl)c([N+](=O)[O-])c1	-1	-12	18	0
O=C1NC(=Nc2ccccc2Cl)S/C1=C/c1cccc(Cl)c1Cl	3	9	-1	0
O=C(Cc1ccc(NC2=NC3CS(=O)(=O)CC3S2)cc1)Nc1ccccc1 (stereo not given)	1	-10	-4	0

Compound activity as filed in PubChem.
